Assay results as given in PubChem BioAssay.
Unmarked numbers belong to inactive results. The rule behind the calls is not given here.

molecular target: Pantothenate synthetase (Mycobacterium tuberculosis (strain ATCC 25618 / H37Rv)) (UniProt P9WIL5); experiment: Coupled enzyme confirmation of inhibitors against recombinant Mtb PanC (AID 375); conditions: coupled enzyme assay; at 10 µM, stronger effect = higher value;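 note: 0% = full reaction with vehicle and 100% = no enzyme background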
Sequence (P9WIL5 whole entry, looked up): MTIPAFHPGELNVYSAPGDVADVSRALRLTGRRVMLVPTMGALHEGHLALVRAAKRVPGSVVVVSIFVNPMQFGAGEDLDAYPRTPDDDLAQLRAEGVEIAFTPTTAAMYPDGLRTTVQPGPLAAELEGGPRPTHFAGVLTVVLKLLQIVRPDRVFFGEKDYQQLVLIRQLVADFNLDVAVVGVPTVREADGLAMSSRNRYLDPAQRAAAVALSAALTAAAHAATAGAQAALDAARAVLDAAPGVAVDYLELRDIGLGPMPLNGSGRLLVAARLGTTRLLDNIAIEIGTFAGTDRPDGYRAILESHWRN

| SMILES | inhibition [%] |
| --- | --- |
| O=C(NC1(C(F)(F)F)C(=O)Nc2c1c(=O)[nH]c(=O)n2Cc1ccco1)C1CCCCC1 (stereo not given) | 0 |
| CN(C(=O)c1cc2sccc2n1C)C1CCCCC1 | 6 |
| Cc1cc(/C=c2/sc3nc4ccccc4n3c2=O)c(C)n1-c1ccccn1 | 1 |
| Oc1ccc2[nH]cnc2c1CN1CCCCC1 | 0 |
| C=CCSC1=C(C#N)C(c2ccccc2C)CC(=O)N1 (stereo not given) | 0 |
| O=C(OCCCN1C(=O)c2ccccc2C1=O)c1ccco1 | 2 |
| COCCn1c(=N)c(C(=O)NCCc2ccccc2)cc2c(=O)n3cccc(C)c3nc21 | 3 |
| O=c1c2cc(N3CCOCC3)ccc2[nH]c(=S)n1CCCN1CCCCC1 | 1 |
| Nc1c(N2CCCCC2)c(=O)[nH]c(=O)n1-c1ccccc1 | 0 |
| COc1ccc(C2CC(c3ccc(Cl)cc3Cl)n3nc(N)nc3N2)cc1 (stereo not given) | 0 |
| CCOC(=O)Cn1c(CCC(=O)O)ccc1-c1ccc(F)cc1 | 3 |
| CCOC(=O)c1ccc(N2C(=O)CC(Sc3nnc(C)s3)C2=O)cc1 (stereo not given) | 0 |
| Cc1cc(Oc2ccc(Cl)cc2)nc(-c2ccccc2O)n1 | 7 |
| COC(=O)c1ccccc1NC(=O)CN1CCC(n2nnc3cc(F)ccc32)CC1 | 0 |
| N#Cc1c(-c2ccc3c(c2)OCO3)csc1N | 9 |
| O=C(Cn1nc(Cc2ccncc2)c2ccccc2c1=O)N1CCc2ccccc2C1 | 0 |
| N#Cc1nc(COc2ccc(Br)cc2)oc1N1CCCC1 | 16 |
| CN(C)c1nc(OCCOC(=O)Nc2ccc(Cl)cc2Cl)nc(N(C)C)n1 | 0 |
| CCN(CC)C(=O)C1CCCN(c2ncnc3c2cnn3-c2ccc(Cl)cc2)C1 (stereo not given) | 4 |
| CC(C)[C@H](NC(=O)NCc1ccc(Cl)cc1)C(=O)O | 0 |

| SMILES | inhibition [%] |
| --- | --- |
| O=C(Nc1cccc(F)c1)N1CC=C(n2c(=O)[nH]c3ccccc32)CC1 | 5 |
| CN(C)CCOC(c1ccccc1)c1ccccc1 (tested in a mixture with another compound) | 0 |
| S=c1[nH]nc(Cc2ccccc2)n1Cc1ccco1 | 0 |
| COC(=O)Nc1sc2c(c1C(=O)N1CCOCC1)CCC(C)C2 (stereo not given) | 0 |
| Cc1ccc(CNC(=O)C2CCN(S(=O)(=O)c3cccs3)CC2)o1 | 0 |
| CNC(=O)CN(c1cc(C)ccc1OC)S(=O)(=O)c1ccc(C)cc1 | 3 |
| COc1ccc(-n2c(N)c(C(=O)NCc3ccco3)c3nc4ccccc4nc32)c(OC)c1 | 4 |
| CCOC(=O)Nc1ccc2c(CN3C(=O)NC4(CCCC4)C3=O)cc(=O)oc2c1 | 2 |
| Cc1cc(C(=O)CSc2nc3ccccc3[nH]2)c(C)n1C | 12 |
| CC(=O)c1c(C)nn(C(C)CC(=O)O)c1C (stereo not given) | 0 |
| CCOC(=O)CNC(=O)CSc1nc(N)cc(N)n1 | 1 |
| CCC(=O)Nc1c(C#N)c2nc3ccccc3nc2n1-c1ccccc1C | 16 |
| CCC(=O)N[C@@H]1CC(C(C)(C)NC(=O)CC)CC=C1C (stereo not given in full) | 6 |
| CCN(CC)c1ccc(-c2nn3c(-c4cccnc4)nnc3s2)cc1 | 4 |
| Cc1cc(C)n(-c2ccc3cccc(NS(C)(=O)=O)c3n2)n1 | 0 |
| COc1ccc(Br)cc1-c1noc(-c2ccccc2)n1 | 4 |
| CCOc1ccc2nc(NC(=O)CSc3nc4ccccc4c(=O)n3Cc3ccco3)sc2c1 | 0 |
| O=C(OCc1nnc(-c2ccccc2)o1)C1=COCCO1 | 0 |
| COc1cc(C2C(C#N)=C(C)NC3=C2C(=O)CC(C)(C)C3)ccc1O (stereo not given) | 0 |
| CC(C(=O)O)c1ccc(-c2ccccc2)c(F)c1 (stereo not given) | 0 |
